The record followed here is PubChem BioAssay (Tox21).

In experiment [1] the target is Thyrotropin receptor (Homo sapiens) (UniProt P16473). Description: qHTS assay to identify small molecule antagonists of the thyroid stimulating hormone receptor (TSHR) signaling pathway (AID 1259385; calls by dose curve; further: nearly all actives have a fitted effect of over 20% in size). In short, it runs like this:
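Antagonist mode: compound-treated TSHR-expressing HEK293 cells were stimulated with 1.5 ng/mL TSH (final) in presence of Ro20-1724 for 30 min at RT. HTRF cAMP detection after 1 h; each compound tested at 15 concentrations, triplicate.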

Experiment [2] can be described thus: qHTS assay to identify small molecule agonists of the estrogen receptor alpha (ER-alpha) signaling pathway in the presence of an antagonist - cell viability counter screen (AID 1259386).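 Further: series mostly up to about 92 µM; cells exposed to compounds for 22 h at 37 °C before the viability read; nearly all actives have a fitted effect of over 30% in size.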 In short, it runs like this: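 Steps: 5-day stripped-FBS culture; seed and incubate 24hr; add ICI-182,780 (10.0nM final); pin 15-point compound titration; incubate 22hr at 37C; add CellTiter-Fluor at 21hr; read fluorescence.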

The target in experiment [3] is Progesterone receptor (Homo sapiens) (UniProt P06401). Description: qHTS assay to identify small molecule agonists of the progesterone receptor (PR) signaling pathway (AID 1346784; calls by dose curve; further: nearly all actives have a fitted effect of over 30% in size). In short, it runs like this: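 Cells (PR-UAS-bla HEK 293T, GripTite) were plated in assay medium containing 2% charcoal-stripped FBS and incubated 6 hr. Test compounds in DMSO were added for 16 hr at 37C. FRET substrate was then loaded for 2 hr at room temperature before fluorescence reading.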

Experiment [4] is described as follows: qHTS assay to identify small molecule agonists of the progesterone receptor (PR) signaling pathway - cell viability counter screen (AID 1346799; calls by dose curve; further: nearly all actives have a fitted effect of over 45% in size; further: potency means the concentration at half of the fitted maximal effect). The gist of the method:
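Cells (PR-UAS-bla HEK293T) are plated at 3,000/well in 2% charcoal-stripped FBS medium, rested 6 hr, dosed and incubated 16 hr at 37C. CellTiter-Glo is then added and luminescence measured after 30 min at room temperature.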

Experiment [5] can be described thus: qHTS assay to identify small molecule antagonists of the TGF-beta/Smad signaling pathway - cell viability counter screen (AID 1346824). Further: nearly all actives have a fitted effect of over 50% in size. In short, it runs like this: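 Cytotoxicity counter-screen run in the same wells as the beta-lactamase Smad reporter read: CellTiter-Glo luminescence after 30 min at room temperature. HEK 293T SBE-bla cells had 5 hr compound exposure at 37 C with TGF-beta1 (0.25 ng/mL stock).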

Experiment [6] in a line: qHTS assay to identify small molecule agonists of the TGF-beta/Smad signaling pathway - cell viability counter screen (AID 1346829). Further: top concentration of the series differs between compounds; nearly all actives have a fitted effect of over 45% in size. The gist of the method: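 In parallel with the Smad reporter read, viability of HEK 293T cells stably carrying SBE-bla is quantified by ATP luminescence following 5 hr compound treatment.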
Experiment [7] can be described thus: qHTS assay to identify small molecule agonists of the TGF-beta/Smad signaling pathway (AID 1346859; active means well fitted activation curve with a large enough effect in the signal ratio in the repeat runs, not every such curve was filed as active; the % refers to the signal ratio; further: series mostly up to about 77 µM). The gist of the method: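 Reporter line: HEK 293T with stably integrated SBE-controlled beta-lactamase. Compound exposure lasts 5 hr at 37 C and 5% CO2; substrate loading follows for 2 hr at room temperature, with emission read at 460 and 530 nm.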
Experiment [8] has as its target Thyrotropin-releasing hormone receptor (Homo sapiens) (UniProt P34981). Put plainly: qHTS assay to identify small molecule antagonists of the thyrotropin-releasing hormone receptor (TRHR) signaling pathway (AID 1346877; active means well fitted inhibition curve with a large enough effect in the repeat runs, not every such curve was filed as active; further: series mostly up to about 51 µM). The gist of the method: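 Human TRHR in HEK293 cells; inhibition of the intracellular calcium rise triggered by 1 nM TRH was followed by fluorescence over 3 min. Compounds were run at 15 concentrations, three replicates each.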

Experiment [9] is described as follows: qHTS assay to identify small molecule antagonists of the progesterone receptor (PR) signaling pathway - cell viability counter screen (AID 1346798). Further: nearly all actives have a fitted effect of over 50% in size. Further: potency means the concentration at half of the fitted maximal effect. In short, it runs like this: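 Counter screen for cytotoxicity: viability of PR-UAS-bla HEK293T cells was measured with CellTiter-Glo luminescence following 16 hr compound exposure in the presence of R5020.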
Experiment [10] deals with Progesterone receptor (Homo sapiens) (UniProt P06401). Description: qHTS assay to identify small molecule antagonists of the progesterone receptor (PR) signaling pathway (AID 1346795; active means well fitted inhibition curve with a large enough effect in the signal ratio in the repeat runs, not every such curve was filed as active; the % refers to the signal ratio). The gist of the method: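 Antagonist mode: compounds tested against 1 nM (final) promegestone stimulation in HEK293T cells expressing PR-UAS-bla reporter, 16 hr at 37C, 5% CO2; beta-lactamase activity detected via B/G FRET substrate after 2 hr at room temperature.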

Values without a mark were called inactive. Inconclusive results are not listed. The source made the active and inactive calls. Unless noted, the call rests on the fitted dose curve; in most records, active means well fitted curve in the direction sought with a large enough effect in the repeat runs; inconclusive means weak or mixed curves; inactive means no such curve, though single readings can be large; an effect the other way counts as inactive or inconclusive.

Progesterone receptor (Homo sapiens), sequence (P06401 whole entry, looked up): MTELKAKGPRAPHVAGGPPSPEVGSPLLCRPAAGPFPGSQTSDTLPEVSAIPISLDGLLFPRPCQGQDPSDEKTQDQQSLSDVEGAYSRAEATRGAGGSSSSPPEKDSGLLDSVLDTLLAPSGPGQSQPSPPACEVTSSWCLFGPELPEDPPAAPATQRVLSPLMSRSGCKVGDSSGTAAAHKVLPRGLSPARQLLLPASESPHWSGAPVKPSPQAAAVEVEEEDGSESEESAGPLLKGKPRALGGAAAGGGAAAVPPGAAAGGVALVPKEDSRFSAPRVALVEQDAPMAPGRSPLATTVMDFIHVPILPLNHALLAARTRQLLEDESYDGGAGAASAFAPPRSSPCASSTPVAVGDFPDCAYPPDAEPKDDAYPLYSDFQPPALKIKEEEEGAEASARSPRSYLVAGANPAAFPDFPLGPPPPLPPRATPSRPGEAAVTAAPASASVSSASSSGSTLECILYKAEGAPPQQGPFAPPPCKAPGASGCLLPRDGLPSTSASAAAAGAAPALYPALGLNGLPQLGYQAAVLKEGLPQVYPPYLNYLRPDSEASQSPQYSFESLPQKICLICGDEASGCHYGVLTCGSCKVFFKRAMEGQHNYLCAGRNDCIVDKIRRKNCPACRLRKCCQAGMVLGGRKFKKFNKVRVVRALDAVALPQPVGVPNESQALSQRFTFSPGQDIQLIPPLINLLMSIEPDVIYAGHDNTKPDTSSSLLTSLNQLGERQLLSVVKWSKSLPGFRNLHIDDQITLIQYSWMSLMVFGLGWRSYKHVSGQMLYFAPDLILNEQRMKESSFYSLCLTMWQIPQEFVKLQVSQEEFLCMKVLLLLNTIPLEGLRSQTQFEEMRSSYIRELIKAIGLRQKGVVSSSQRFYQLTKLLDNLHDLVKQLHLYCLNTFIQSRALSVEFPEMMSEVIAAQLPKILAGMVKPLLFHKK
Thyrotropin-releasing hormone receptor (Homo sapiens), sequence (P34981 whole entry, looked up): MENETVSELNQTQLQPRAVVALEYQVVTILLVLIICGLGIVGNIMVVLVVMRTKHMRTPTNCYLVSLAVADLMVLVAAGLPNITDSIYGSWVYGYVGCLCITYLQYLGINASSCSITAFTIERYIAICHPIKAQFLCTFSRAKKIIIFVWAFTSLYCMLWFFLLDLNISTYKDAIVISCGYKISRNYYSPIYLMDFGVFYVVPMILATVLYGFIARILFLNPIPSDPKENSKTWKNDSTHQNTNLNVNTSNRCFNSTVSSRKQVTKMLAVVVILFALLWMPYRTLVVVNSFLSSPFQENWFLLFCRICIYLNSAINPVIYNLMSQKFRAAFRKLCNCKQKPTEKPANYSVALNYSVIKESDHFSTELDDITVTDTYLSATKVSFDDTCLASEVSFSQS
Thyrotropin receptor (Homo sapiens), sequence (P16473 whole entry, looked up): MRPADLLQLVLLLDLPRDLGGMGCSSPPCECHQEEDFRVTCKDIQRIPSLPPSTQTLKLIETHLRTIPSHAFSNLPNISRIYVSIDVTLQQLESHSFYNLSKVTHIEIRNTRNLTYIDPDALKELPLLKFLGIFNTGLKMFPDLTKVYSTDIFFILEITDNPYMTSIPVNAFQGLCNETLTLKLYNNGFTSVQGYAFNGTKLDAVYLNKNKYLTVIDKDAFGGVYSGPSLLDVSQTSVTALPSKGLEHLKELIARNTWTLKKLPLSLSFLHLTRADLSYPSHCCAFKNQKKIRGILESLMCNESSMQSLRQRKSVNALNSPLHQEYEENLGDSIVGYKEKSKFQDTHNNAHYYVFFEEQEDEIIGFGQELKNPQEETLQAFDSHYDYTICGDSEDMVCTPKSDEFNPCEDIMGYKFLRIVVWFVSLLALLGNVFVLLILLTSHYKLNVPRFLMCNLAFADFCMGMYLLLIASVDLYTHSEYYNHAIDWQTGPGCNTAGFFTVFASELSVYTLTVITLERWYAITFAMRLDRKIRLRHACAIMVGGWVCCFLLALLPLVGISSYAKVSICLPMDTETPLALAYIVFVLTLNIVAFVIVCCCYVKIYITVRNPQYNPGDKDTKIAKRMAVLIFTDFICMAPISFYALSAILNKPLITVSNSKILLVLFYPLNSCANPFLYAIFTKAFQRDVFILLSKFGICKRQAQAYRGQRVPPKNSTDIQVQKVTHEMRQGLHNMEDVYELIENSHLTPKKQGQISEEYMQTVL

Take `BrCc1ccc(Br)cc1`: the outcome in [1], in [5] and in experiment [7] was inactive. In addition, the Potency entry in [2], in experiment [3], in experiment [4], in experiment [6] and in experiment [8] was “inactive” in each case.
With `NC(=O)CS(=O)C(c1ccccc1)c1ccccc1` (stereo not given), the compound was called inactive in experiment [1], in experiment [5] and in experiment [7]. The Potency result in experiment [2], in experiment [3], in experiment [9], in experiment [4], in experiment [6] and in [8] was “inactive” each time.
On to `O=C(O)C(F)(F)C(F)(F)C(F)(F)C(F)(F)C(F)(F)C(F)(F)F`, for which the outcome in [1], in experiment [5] and in [7] was inactive. Moreover, the Potency result in experiment [2], in experiment [10], in [6] and in experiment [8] was “inactive” each time. The Potency in [9] was 48.6 µM (active); in experiment [4] it was 27.3 µM (active).
As for `CCCC(C)(COC(N)=O)COC(N)=O`, the outcome in experiment [1], in experiment [5] and in [7] was inactive. Moreover, the Potency entry in experiment [3], in experiment [10], in experiment [9], in experiment [4] and in [6] was “inactive” throughout.
Consider `CCCCCCCC(=O)Cl`, for which the outcome in experiment [1], in [5] and in experiment [7] was inactive. Moreover, the Potency result in experiment [3], in [10], in [9], in experiment [4], in [6] and in experiment [8] was “inactive” in each case.
On to `CC(C)(C)C(=O)Cl`, for which the result in [1], in experiment [5] and in experiment [7] was inactive. Moreover, the Potency entry in experiment [2], in [9], in experiment [4], in [6] and in experiment [8] was “inactive” throughout.
For `C1CN2CCC1CC2`, the outcome in [1], in [5] and in experiment [7] was inactive. In addition, the Potency entry in [3], in experiment [10], in experiment [9], in experiment [4], in experiment [6] and in experiment [8] was “inactive” each time.
Take `CN(CCO)CCO`: the call in [1], in experiment [5] and in experiment [7] was inactive. The Potency result in experiment [2], in [3], in [9], in experiment [4], in experiment [6] and in experiment [8] was “inactive” throughout.
For the compound `CCCCS(=O)(=O)Cl`, the outcome in [1] and in [5] was inactive. Moreover, the Potency result in [2], in [3], in experiment [9], in experiment [4] and in experiment [8] was “inactive” each time.
`CCC(=O)c1ccc(Cl)cc1`: the outcome in experiment [1], in [5] and in experiment [7] was inactive. Also, the Potency entry in experiment [2], in [3], in [9], in experiment [4], in experiment [6] and in experiment [8] was “inactive” throughout.
In the case of `[P]#[In]`, the call in experiment [1], in [5] and in [7] was inactive. For the same compound, the Potency entry in experiment [2], in experiment [9], in experiment [4], in experiment [6] and in [8] was “inactive” throughout.
In the case of `CCc1cc(OC)c(C[C@H](C)N)cc1OC`, the compound was classed as inactive in [1], in [5] and in experiment [7]. Also, the Potency entry in experiment [2], in experiment [3], in experiment [6] and in experiment [8] was “inactive” each time.
For `CC(C)N(Cc1ccccc1)C(=O)C(C)(C)C`, the compound was called inactive in [1], in [5] and in experiment [7]. Further, the Potency result in [2], in experiment [3], in experiment [9], in [6] and in experiment [8] was “inactive” each time.
Regarding `COC(=O)c1ccccc1CS(=O)(=O)NC(=O)Nc1nc(OC)cc(OC)n1`, the outcome in experiment [1], in experiment [5] and in experiment [7] was inactive. Also, the Potency entry in experiment [2], in experiment [10], in [9], in [4] and in [8] was “inactive” each time.
As to `CNC(=O)O/N=C(/CSC)C(C)(C)C`, the result in experiment [1], in [5] and in experiment [7] was inactive. The Potency result in experiment [2], in [9], in experiment [4], in [6] and in experiment [8] was “inactive” throughout.
In the case of `CN1C(=O)COc2c(C(=O)NC3CN4CCC3CC4)cc(Cl)cc21` (stereo not given), the call in [1], in experiment [5] and in experiment [7] was inactive. Besides, the Potency entry in experiment [2], in experiment [3], in experiment [9], in [4], in [6] and in [8] was “inactive” each time.
For `CCOC1Oc2ccc(OS(C)(=O)=O)cc2C1(C)C` (stereo not given), the outcome in experiment [1] and in experiment [5] was inactive. For the same compound, the Potency result in experiment [2], in [3] and in [8] was “inactive” each time.
For the compound `CC[C@H](O)C(C[C@H](C)N(C)C)(c1ccccc1)c1ccccc1`, the compound was called inactive in experiment [1], in experiment [5] and in experiment [7]. The Potency result in experiment [2], in experiment [3] and in [4] was “inactive” each time.
In the case of `O=C(Cl)c1ccccc1`, the compound was called inactive in experiment [1], in [5] and in experiment [7]. The Potency result in experiment [3], in experiment [10], in [9], in experiment [4], in experiment [6] and in [8] was “inactive” in each case.
As for `CCOP(=S)(OCC)Oc1ccc(Cl)cc1Cl`, the call in experiment [1] and in experiment [5] was inactive. The Potency result in [2], in experiment [3], in experiment [9], in experiment [4], in [6] and in experiment [8] was “inactive” throughout.
For the compound `OP(O)c1ccccc1`, the outcome in [1], in experiment [5] and in experiment [7] was inactive. In addition, the Potency entry in experiment [3], in experiment [10], in experiment [9], in experiment [4], in experiment [6] and in [8] was “inactive” throughout.
